The source of these data is PubChem BioAssay (NCI).

This is part of a sample that, as a whole, favours compounds with a hit. Of some 83,000 tested, about 20% had one in any assay.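 Cells were grown in 96-well plates and exposed to the test compound at a single concentration for 48 hours; results are reported as percent growth, with values below 10 considered active.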 Values without a mark were called inactive. Calls of active or inactive are those of the source.

Holding throughout (assay): NCI-60 one-dose screen, 48 h (100 = growth as untreated, 0 = no growth, -100 = all killed)
Assay [1] relates to EKVX NSCLC. The note with it: 10 µM unless noted.
Assay [2] concerns SN12C renal. Particulars: 10 µM unless noted.
Assay [3] relates to UO-31 renal. Particulars: 10 µM unless noted.
In assay [4] the test system is TK-10 renal. The note with it: 10 µM unless noted.
Assay [5] concerns ACHN renal. The note with it: 10 µM unless noted.
Assay [6] relates to CAKI-1 renal. The note with it: 10 µM unless noted.
Assay [7] deals with CCRF-CEM leukemia. The note with it: 10 µM unless noted.
The test system of assay [8] is MOLT-4 leukemia. Particulars: 10 µM unless noted.
Assay [9] relates to SR leukemia. The note with it: 10 µM unless noted.
Assay [10] has as its system RPMI-8226 leukemia. Particulars: 10 µM unless noted.
In assay [11] the test system is OVCAR-8 ovarian. The note with it: 10 µM unless noted.
Assay [12] relates to OVCAR-5 ovarian. The note with it: 10 µM unless noted.
Assay [13] deals with OVCAR-4 ovarian. Particulars: 10 µM unless noted.
Assay [14] deals with SK-OV-3 ovarian. The note with it: 10 µM unless noted.
The subject of assay [15] is IGROV1 ovarian. Particulars: 10 µM unless noted.
For assay [16], the system named is OVCAR-3 ovarian. The note with it: 10 µM unless noted.
For assay [17], the system named is NCI/ADR-RES ovarian. Particulars: 10 µM unless noted.
Assay [18] has as its system HS 578T breast. Particulars: 10 µM.
For assay [19], the system named is A498 renal. The note with it: 10 µM unless noted.

On to `C=CC(=O)Nc1cc(Nc2nccc(-c3cn(C)c4ccccc34)n2)c(OC)cc1N(C)CCN(C)C`, for which the growth was -46.2% (active) in assay [1]; -59.3% (active) in assay [2]; -83.2% (active) in assay [3]; -17.1% (active) in assay [4]; -95.4% (active) in [5]; -86.4% (active) in assay [6]. Also, the growth in [7] was -17.1% (active); in [8] it was -52.7% (active); in assay [9], -24% (active); in assay [10] it was -22% (active); in [11], -25.4% (active); in assay [12], -56.5% (active). Also, the growth is -13.5% (active) in [13]; 15.4% in assay [14]; -48.8% (active) in assay [15]; -55.3% (active) in assay [16]; -38.8% (active) in assay [17].
Consider `CCN1CCN(Cc2ccc(NC(=O)Nc3nc(-c4cc(OC)c(OC)c(OC)c4)cs3)cc2C(F)(F)F)CC1`, for which the growth in assay [1] is 26.8%; in assay [2] it was 28.9%; in assay [3], 53.2%; in assay [4], 62.4%; in [5] it was 20.8%; in [6], 55.2%. In addition, the growth in assay [7] was 0.288% (active); in assay [8], -18.9% (active); in assay [9], -32.6% (active); in assay [10], -26% (active); in [11], 14.1%; in assay [12], 71.3%. Also, the growth in assay [13] was 14.1%; in assay [14] it was 36.1%; in assay [15] it was 49.5%; in assay [16], 22.8%; in assay [18], 40%; in assay [17] it was -6.84% (active).
Regarding `N#Cc1ccc(-n2nnc3ccccc32)cc1C#N`, the growth in assay [1] was 79.2%; in assay [2] it was 101%; in [3], 88.5%; in assay [4], 134%; in assay [5], 103%; in assay [6], 85.4%. For the same compound, the growth was 72.8% in [19]; 93.1% in assay [7]; 93.3% in [8]; 101% in assay [10]; 99% in assay [11]; 110% in assay [12]. In addition, the growth is 110% in assay [13]; 98.8% in [14]; 104% in assay [15]; 101% in assay [16]; 105% in [18].
As for `Cc1cccc(Cl)c1NC(=O)c1cnc(Nc2cc(N3CCOCC3)cc(N3CCOCC3)c2)s1`, the growth in [1] was 33.1%; in [2], 30%; in assay [3] it was -0.169% (active); in assay [4] it was -65.2% (active); in assay [5], -7.5% (active); in assay [6], -37.8% (active). In addition, the growth in [19] was -22.6% (active); in assay [8] it was 27.8%; in assay [9], 15.7%; in assay [10], 89.8%; in [11], -36.2% (active); in [12] it was 23.3%. Moreover, the growth was 60.4% in assay [13]; -38.7% (active) in assay [14]; -51.7% (active) in assay [15]; 19.7% in [16]; 23.6% in [17].
Regarding `CN1CCN(c2nc(C3=C(c4c[nH]c5ccccc45)C(=O)NC3=O)c3ccccc3n2)CC1`, the growth in assay [1] was 82.6%; in [2], 92.3%; in assay [3], 64%; in [4], 47.3%; in assay [5] it was 70.2%; in [6] it was 54.9%. Moreover, the growth is 75.1% in [19]; 74.7% in [8]; 68.7% in [9]; 97.8% in assay [10]; 66.9% in [11]; 25.1% in assay [12]. In addition, the growth in [13] was 71.9%; in assay [14], 87.1%; in assay [15], 75.4%; in [16], 110%; in [17], 85.1%.
For `CNC(=O)c1cc(COc2nnc(Nc3ccc(Cl)cc3)c3ccoc23)ccn1`, the growth in [1] is 56.7%; in assay [2], 38.9%; in assay [3], -3.27% (active); in assay [4], 33%; in assay [5], 23.4%; in assay [6] it was 28.2%. Besides, the growth in [19] was 62.6%; in [8], 73.6%; in assay [9] it was 61.3%; in [10], 89.9%; in [11], 14.3%; in [12], 23.5%. The growth in assay [13] was -38.4% (active); in assay [14], -60.8% (active); in assay [15] it was 24.7%; in assay [16], 46.6%; in assay [17], 15.2%.
For `CNC(=O)c1cccc2cc(Oc3ccnc4cc(OCC5(N)CC5)c(OC)cc34)ccc12`, the growth in assay [1] was 84.1%; in [2] it was 52.7%; in assay [3] it was 37.6%; in assay [4] it was 63.9%; in assay [5] it was 30.9%; in assay [6], 38.2%. Further, the growth in assay [19] was 57.1%; in [8], 30.6%; in assay [9] it was 27.6%; in assay [10], 81.7%; in assay [11] it was 48.9%; in assay [12] it was 65.3%. Also, the growth in assay [13] is 49.4%; in assay [14], 69.8%; in assay [15], 39.5%; in assay [16] it was 61.4%; in assay [17] it was 76%.
On to `N#CCNC(=O)c1ccc(-c2ccnc(Nc3ccc(N4CCOCC4)cc3)n2)cc1`, for which the growth in assay [1] is 43.9%; in assay [2], 31.5%; in assay [3], -60.4% (active); in assay [4] it was -8.51% (active); in [5], 6.04% (active); in assay [6] it was -5.7% (active). Also, the growth is -31.8% (active) in assay [19]; 15.7% in assay [7]; 7.11% (active) in assay [8]; 6.43% (active) in assay [9]; 24.1% in assay [11]; 29% in assay [12]. Also, the growth was 65.8% in assay [13]; 28.7% in assay [14]; 10.7% in assay [15]; 31.9% in assay [16]; 62.7% in assay [17].
